Shiga toxin inh = blocks Shiga toxin action in Vero cells | Vero cells, Shiga toxin protein synthesis inhibition reporter | inhibition, % at 38.7 µM | 290,000 compounds, 9.2% hits; in the data active = inhibition mostly above about 28%, no sharp cut-off; inactive = mostly below about 43%; also: 0% is about no effect
Marburg entry inh = Marburg virus entry inhibition; Marburg virus pseudotyped entry inhibition, cell reporter; Potency, µM (top dose mostly 37.8 µM), for the others: at the top dose activity change, negative = inhibition, hits mostly inhibitors; 300,000 compounds, 1.8% hits; AID 540276; calls by dose curve; tested in HEK293 cells; also: potency is read from the fitted curve at half-maximal effect; % is scaled to controls: 0 for no effect and ±100 for the full control effect
Pf growth 48h = inhibits P. falciparum growth in the first generation, 48 h; P. falciparum luciferase growth in erythrocytes, 48 h; Potency, µM (titrated, usually from 28.7 µM), for the others: top-dose activity change, negative = inhibition, hits mostly inhibitors; 310,000 compounds, 5.9% hits; AID 504832; also: potency is read from the fitted curve at half-maximal effect; % is scaled to controls: 0 for no effect and ±100 for the full control effect
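First compound was added to culture medium, then infected red cells at 0.1% parasitemia and 2% hematocrit (final). After incubation at 37 C under 5% CO2, luciferase detection reagent was dispensed and light output recorded.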
LASV entry inh = Lassa virus entry inhibition; Lassa virus pseudotype entry inhibition, cell reporter; Potency, µM (highest dose often 37.9 µM), inactives show top-dose activity change, negative = inhibition, hits mostly inhibitors; 300,000 compounds, 1.2% hits; AID 540256; calls by dose curve; tested in HEK293 cells; also: potency is read from the fitted curve at half-maximal effect; % is scaled to controls: 0 for no effect and ±100 for the full control effect; nearly all actives have a fitted effect of over 50% in size
Pf growth 96h = P. falciparum growth inhibition at 96 hour, primary screen for plastid delayed-death inhibitors; P. falciparum luciferase reporter growth, 96 h; Potency, µM (titrated, usually from 28.7 µM), inactives show at the highest dose activity change, negative = inhibition, actives largely listed as inhibitors; AID 504834; 320,000 compounds, 6.9% hits; also: potency is read from the fitted curve at half-maximal effect; % is scaled to controls: 0 for no effect and ±100 for the full control effect
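Parasite growth measured via integrated firefly luciferase reporter in P. falciparum. Infected erythrocytes at 2% hematocrit, 0.05% parasitemia final were treated 96 hours at 37 C under 5% CO2, and luminescence was read.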
CHX counter = affects cycloheximide protein synthesis inhibition readout, counter-screen. cell reporter, cycloheximide protein synthesis inhibition counterscreen. max response, %. 300,000 compounds, 12% hits. AID 2314; in the data active = max response mostly above about 13%, no sharp cut-off; inactive = mostly below about 14%; also: read at 38.3 µM for the half of the compounds with a filed dose; 0% is about no effect
* marks the source's active call; other numbers are inactive results; ? = inconclusive; . = no result given; + = active, no number; [ ] = dose if it differs, or a comment. Compounds with a hit are over-represented: about 19% of the library has one in this group of screens. Unless noted, calls follow the shape of the dose curve; as a rule, active = well fitted inhibition curve with a large enough effect; inconclusive = small, poorly fitted or top-dose-only effect, or another doubt; inactive = no such curve, though single readings can be large or run the other way.

SMILES | Shiga toxin inh | Marburg entry inh | Pf growth 48h | LASV entry inh | Pf growth 96h | CHX counter
COc1ccccc1/C=C/C(=O)N1CCN(S(=O)(=O)c2cc(C)ccc2C)CC1 | . | . | 15µM* | . | ? | .
CN(C)C(=O)c1ccc(NC(=O)c2cncc(Br)c2)cc1 | + | 0% | 96% | ? | . | 27
O=C(CCCc1nc(-c2ccccc2)no1)NC1CCCCC1 | -6 | -30%[46.1 µM] | 5% | 7%[46.1 µM] | 0% | -3
CC[C@H](C)/C=C(C)/C=C/C1=CC2=CC(=O)[C@]3(C)OC(=O)[C@@H](C(C)=O)[C@@H]3C2=CO1 | 3 | . | ? | . | 89% | 6
CCOC(=O)CCNC(=O)N1CCC(CCC(=O)NCc2ccc(F)cc2)CC1 | 1 | -28% | ? | ? | ? | 1
COc1cccc(C(=O)Nc2ccc(C3CC3(Cl)Cl)cc2)c1 (stereo unspecified) | 85* | . | 408% | . | 51% | 28*
CN1C(=O)C(C2c3ccccc3C(=O)N2Cc2ccccc2)C(=O)N(C)C1=O (stereo unspecified) | -18 | 14% | 14% | 0% | 39% | 5
CCn1cc(CNC(=O)c2ccc(C)s2)cn1 | 23 | 7%[46.1 µM] | 22% | ? | 27% | 2
CCc1cc(CNC(=O)C2CCC(=O)N(Cc3cccc(F)c3)C2)on1 (stereo unspecified) | -6 | 9%[46.1 µM] | 21% | ? | 12µM* | 1
COc1ccc(C(=O)c2sc3nc(C)cc(-c4cccs4)c3c2N)cc1OC | -18 | ? | ? | 2% | ? | -3
O=C(Nc1sc2c(c1C(=O)c1ccccc1)CCCC2)c1cccnc1 | -8 | 5% | 0% | 7% | 0.37µM* | -4
COc1cccc2cc(C(N)=O)oc12 | -20 | 4%[46.1 µM] | 12% | 6%[46.1 µM] | 18%[5.75 µM] | 13
CC(C)c1onc(C(=O)N2CCN(c3ccccc3)CC2)c1[N+](=O)[O-] | -5 | . | 5.2µM* | . | ? | 1
CCc1nnc(NC(=O)/C=C/c2cccs2)s1 | 40 | 6% | 188% | -2% | 89% | 17*
Cc1cc(N)n2nc(-c3ccccc3)cc2n1 | 89* | 8.9µM* | 222% | ? | 35% | 60*
C[C@H](c1ccccc1)N1C[C@@H](COCc2ccccc2)Oc2cccc(Oc3ccc(F)cc3)c2S1(=O)=O | . | . | . | 3.5µM* | . | .
O=C(Nc1ccc(-n2cnnn2)cc1)c1cn2ccccc2n1 | 30 | 18% | 120% | -19% | 99% | 22*
COc1cc(C(C)=O)ccc1Oc1ncnc2c1cnn2-c1cccc(Cl)c1 | -46 | -4% | 20% | ? | 56% | 2
COc1ccc(-c2csc(NC(=S)NC(=O)/C=C/c3ccco3)n2)cc1OC | -7 | ? | 4% | ? | 32% | -1
CCCCC1CCC(C(=O)N(CC(C)C)c2c(N)n(CCCC)c(=O)[nH]c2=O)CC1 (stereo unspecified) | . | -6% | 91% | 17%[46.1 µM] | ? | .
CCCCCn1c(=O)[nH]c2cc(C(=O)Nc3ccc(OC)cc3)ccc2c1=O | 14 | 25%[46.1 µM] | 12% | -8% | ? | -2
CC(=O)c1ccc(S(=O)(=O)NCC(=O)N2CCN(C/C=C/c3ccccc3)CC2)cc1 | . | ? | 12µM* | ? | 12µM* | .
O=C(N/N=C/c1ccc(OC(F)F)cc1)C1=COCCO1 | 78* | ? | 282% | ? | 340% | 51*
COc1ccc(CC(=O)NNC(=S)NCC2CC2)cc1OC | -15 | ? | -2% | 1%[46.1 µM] | 15% | 1
Cc1c(NC(=O)c2nc3ccccc3n(C)c2=O)cccc1[N+](=O)[O-] | . | 7%[46.1 µM] | . | 7%[46.1 µM] | . | .
SMILES | Shiga toxin inh | Marburg entry inh | Pf growth 48h | LASV entry inh | Pf growth 96h | CHX counter
COc1ccc(/C=N/NC(=O)c2ccc(NC(=O)c3cccc([N+](=O)[O-])c3)cc2)c(OC)c1 | 20 | ? | ? | -25% | 40% | 13
CCOc1ccccc1N1CCN(C(=O)c2cc(-c3cccnc3)nc3c(Cl)cccc23)CC1 | -2 | ? | 3.3µM* | ? | 4% | -3
CCCCCCOc1ccc(OC(=O)c2ccncc2)cc1 | 14 | ? | ? | -15% | 2% | 9
COC(=O)CCCC(=O)N1CCC(n2nccc2NC(=O)CCOc2ccccc2)CC1 | 34 | 20% | 24% | 11% | ? | 21*
NC(=O)CSc1nnc(-c2cccnc2)n1Cc1ccccc1 | -9 | 17% | -13% | ? | -2% | -1
COC(=O)CSc1nc(-c2ccccc2)nc2ccccc12 | -11 | . | 16% | . | 0% | -2
COc1ccc(CCN2C(=O)CSC2=Nc2ccc(C(C)C)cc2)cc1OC | -2 | ? | 10µM* | 1.4µM* | ? | -3
COc1ccc(S(=O)(=O)N2CCOC2CNC(=O)C(=O)NCCc2c[nH]c3ccccc23)cc1C (stereo unspecified) | -18 | ? | ? | ? | 9.3µM* | -3
CC1CCN(C(=O)c2cc3c(ccc4ccccc43)o2)CC1 | 77* | . | 258% | . | -28% | 20*
Cc1c(N2C(=O)/C(=C3/C(=O)N(C)c4ccccc43)SC2=S)c(=O)n(-c2ccccc2)n1C | -14 | -3% | 12% | ? | 33% | -4
Cn1c(CO)nc2cc(N)ccc21 | -8 | 22% | 43% | 6% | 0% | -3
COCCSc1ncnc2c1oc1nc3c(cc12)COC(C)(C)C3 | 30 | 2% | 6% | . | -1% | 23*
CC1CCCCN1Cc1c(O)ccc2c(=O)c(-c3nc4ccccc4s3)coc12 (stereo unspecified) | 61* | . | 2.1µM* | . | 10µM* | 28*
CCOC(=O)C1(Cc2cccc(Cl)c2)CCCN(C(=O)c2ccnn2C)C1 (stereo unspecified) | 41* | 6% | -1% | 0% | -26% | 50*
COc1ccc(CNCc2cccc(Oc3ccccc3)c2)cc1 | 3 | -3%[46.1 µM] | 73% | 0% | 3.7µM* | 2
CC(=O)Nc1sc2c(c1C(N)=O)CCCC2 | -19 | -1% | 8% | 2% | 4% | -8
Cc1ccc(CNc2ccc3c(c2)ncn3C)cc1 | 81* | ? | 78% | -2% | -7% | 46*
O=C(NCCCN1CCCC1=O)c1cn(-c2ccccc2)nc1-c1ccccc1 | 11 | 1% | ? | 3% | -7% | 10
O=C(NC1CCCCC1)C(c1ccc2ncccc2c1)N(Cc1ccccc1)C(=O)c1ccc2c(c1)OCCO2 (stereo unspecified) | -5 | ? | 13µM* | -25% | 10µM* | 10
Cc1ccc(N=c2c([N+](=O)[O-])nn(-c3ccc4c(c3)OCCO4)n2O)cc1F | 141* | ? | 159% | -15%[46.1 µM] | ? | 33*
CSc1oc(-c2ccccc2)nc1S(=O)(=O)c1ccc(F)cc1 | -5 | -1% | -22% | ? | . | -3

Screens from PubChem BioAssay.
